The list is not random: actives were taken first. Their share in the collection is about 7.4%.
NPC1 prom act: NPC1 promoter activation. 320,000 tested, 2.4% active. Huh7 NPC1 promoter luciferase reporter, 24 h. Potency, µM (titrated, usually from 9.22 µM), actives largely listed as activators; further: nearly all actives have a fitted effect of over 60% in size
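Readout is luciferase luminescence, reflecting NPC1 promoter activation in stably transfected Huh7 cells after 24 h compound exposure at 37 °C in reduced-serum medium with 10% FBS.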
ELG1 genotoxic: inducers of genotoxicity in HEK293T ELG1-luciferase cells. 330,000 tested, 1.3% active. Potency, µM (doses to about 46 µM), usual class: activators. HEK293T ELG1-luciferase reporter, luminescence, 16 h; further: nearly all actives have a fitted effect of over 60% in size
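Quantitative HTS format in 1536-well plates. HEK293T ELG1-luciferase reporter cells receive test compound and are incubated 16 hr at 37 °C, 5% CO2; ONE-Glo added, 30 min room temperature, then luminescence read.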
Rab9 promoter act: activators of Rab9 promoter | Huh7 Rab9 promoter-luciferase reporter, luminescence, 24 h | Potency, µM (titrated, usually from 9.22 µM), actives largely listed as activators | 320,000 tested, 2.8% active; further: nearly all actives have a fitted effect of over 60% in size
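Huh7 reporter line, Rab9 promoter upstream of luciferase. Compound exposure 24 h at 37 °C in reduced-serum medium with 10% FBS. Read-out: luminescence.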
FLuc modulator: firefly luciferase modulation, counter-screen for miR-21 project; AID 588342; Potency, µM (series often up to 57.5 µM), most hits filed as inhibitors; 360,000 tested, 6.9% active; P08659; purified FLuc, Km substrates, luminescence inhibition; further: nearly all actives have a fitted effect of over 55% in size
Target sequence (P08659 whole entry, looked up): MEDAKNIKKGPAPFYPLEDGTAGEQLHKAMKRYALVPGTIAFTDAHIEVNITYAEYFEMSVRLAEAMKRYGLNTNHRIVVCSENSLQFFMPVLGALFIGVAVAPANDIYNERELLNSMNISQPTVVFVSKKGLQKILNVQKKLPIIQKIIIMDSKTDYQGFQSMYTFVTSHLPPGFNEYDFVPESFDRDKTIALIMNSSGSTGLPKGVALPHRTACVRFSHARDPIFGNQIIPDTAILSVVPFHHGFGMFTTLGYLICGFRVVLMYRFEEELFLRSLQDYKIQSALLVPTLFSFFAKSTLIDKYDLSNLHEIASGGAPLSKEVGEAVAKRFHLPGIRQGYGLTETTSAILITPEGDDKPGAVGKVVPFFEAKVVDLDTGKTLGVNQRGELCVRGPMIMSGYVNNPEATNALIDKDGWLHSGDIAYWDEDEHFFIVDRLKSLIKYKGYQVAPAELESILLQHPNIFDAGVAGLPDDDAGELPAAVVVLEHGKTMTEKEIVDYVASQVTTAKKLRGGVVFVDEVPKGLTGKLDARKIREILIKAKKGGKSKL
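Biochemical qHTS of compounds, final roughly 60 µM downward over six points, against 10 nM purified firefly luciferase using Km concentrations of substrates (10 uM D-luciferin, 10 uM ATP) in Tris acetate pH 7.5 buffer; luminescence output.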
SMN2 splice up: enhancers of SMN2 splice variant expression; 210,000 tested, 2.8% active; HEK293 SMN2-luciferase splicing reporter, luminescence, 30-36 h; Potency, µM (doses to about 46.1 µM), usual class: activators; further: nearly all actives have a fitted effect of over 55% in size
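HEK293 cells carry an SMN2 […]–luciferase reporter in which exon 7 inclusion puts luciferase in frame. Cells were plated 10-12 h before compound addition, then incubated 30-36 h at 37C. ONE-Glo luminescence was read; sodium butyrate at 4.5 mM final served as control.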
Numbers stand for hits; 0 = inactive; ? = inconclusive; - = no result shown; [ ] = remark or other dose. The call rests on the fitted dose curve; in most records, active means well fitted curve in the direction sought with a large enough effect; inconclusive means small, poorly fitted or top-dose-only effect, or another doubt; inactive means no such curve, though single readings can be large; an effect the other way counts as inactive or inconclusive.

SMILES | NPC1 prom act | ELG1 genotoxic | Rab9 promoter act | FLuc modulator | SMN2 splice up
O=C(COC(=O)c1ccccc1Br)NC1CCCCCCC1 | - | 0 | - | - | -
Cc1ccccc1CSc1nnc(-c2ccncc2)o1 | 0 | 0 | 0 | ? | 0
O=C(Nc1ccc(Br)cc1)N1CCCCCC1 | ? | ? | 2.2µM | 11µM | -
O=C(OCC(=O)N1CCCCCC1)c1ccccc1Br | 2.2µM | ? | 1.8µM | 5.4µM | -
Cc1ccccc1OCCCCn1cnc2ccccc21 | 0 | 0 | 0 | 19µM | 0
CCOc1ccc(NC(=O)CN(C)S(=O)(=O)c2ccc3c(c2)c(=O)n(C)c(=O)n3C)cc1 | - | - | - | 0 | 0
Cc1ccc(Cl)cc1NC(=O)NCc1cccn1Cc1ccc(F)cc1 | - | - | - | 0 | 0
CCOC(=O)N1CCN(C(=O)CSc2nnc(COc3ccccc3)o2)CC1 | 0 | 0 | 0 | 0 | 4µM
COC(=O)CC(NC(=O)c1ccc(C)cc1)c1ccccc1 (stereo not given) | 0 | 0 | 0 | 3.79µM | 0
CC(=O)Nc1ccc(C(=O)NNC(=O)c2ccc(Cl)cc2)cc1 | 0 | 0 | 0 | 0 | -
Cc1nc2ccc(C(=O)N/N=C/c3ccccc3O)cc2[nH]1 | ? | ? | ? | 12µM | -
Cc1cc(C)nc(N(C#N)CC(=O)c2ccccc2)n1 | 0 | 0 | 0 | 21µM | -
COc1cccc(-c2cc(N3C(=O)Nc4ccccc4N3O)n[nH]2)c1 | 0 | 0 | 0 | 15µM | 0
O=C(/C(C=Nc1ccc(Br)cc1)=C(/O)c1ccco1)C(F)(F)F | ? | ? | 3.2µM | 6µM | 14µM
C[C@@]12CCC[C@H]1C1CC[C@H]3C[C@H](O)CC[C@]3(C)C1CC2 (stereo not given in full) | - | - | - | - | 0
O=C(Nc1ccc2c(c1)oc1ccccc12)N1CCOCC1 | 3.5µM | ? | 3.5µM | 12µM | ?
Cc1ccc(OCC(=O)N2CCCc3ccccc32)cc1 | 0 | 0 | 0 | ? | 0
COc1ccc2nc(NC(=O)CN3CCOCC3)sc2c1 | 0 | ? | 0 | ? | 0
CCCCCCCCCCCCCCC(C(=O)O)C(O)(CC(=O)OC)C(=O)O (stereo not given) | - | - | - | - | 0
COc1ccc(/C=C/C(=O)c2ccc(Cl)cc2)c(OC)c1 | 0 | ? | 0 | 2.1µM | 0
CCc1ccc(S(=O)(=O)c2c(C(=O)c3ccc(C)c(C)c3)cnc3ccccc23)cc1 | - | - | - | 0 | 0
Cc1ccc(NC(=S)NCCc2ccccc2)nc1 | 0 | ? | ? | 16.9µM | 25.1µM
COc1ccc(/C=C/C(=O)Nc2ccccc2C(=O)NCC(c2ccc(OC)cc2)N(C)C)cc1 (stereo not given) | 0 | 0 | 0 | 11µM | -
CCOC(=O)c1ccccc1NC(=O)C(=O)Nc1ccc2nc3n(c(=O)c2c1)CCCCC3 | - | - | - | 0 | 0
Cc1ccc(NC(=O)c2cc3ccccn3n2)cc1F | - | - | - | 2.4µM | -
SMILES | NPC1 prom act | ELG1 genotoxic | Rab9 promoter act | FLuc modulator | SMN2 splice up
O=C(CSc1nncn1-c1ccccc1)Nc1ccc(F)cc1F | 0 | 0 | 0 | 0 | -
Fc1ccccc1CSc1nnc(-c2ccccc2)o1 | 2.5µM | 8.2µM | 3.2µM | 4.8µM | 35µM
CCN1CCC(O)([C@H](C(=O)O)c2ccccc2)CC1 | - | - | - | - | 0[9.22 µM]
CCOc1ccc(C(=O)Nc2cccc(-c3nc4cc(Cl)cc(Cl)c4o3)c2)cc1 | - | - | - | 0 | 0
CC(CCC(=O)O)(c1cc(Br)c(O)c(Br)c1)c1cc(Br)c(O)c(Br)c1 | - | - | - | - | 0[9.22 µM]
CCCc1cc(=O)n2[nH]c(-c3ccco3)nc2n1 | 0 | 0 | 0 | 15µM | 0
COC(=O)c1ccc(NC(=O)CSc2n[nH]c(CC(C)C)n2)cc1 | - | - | - | 0 | 0
N#Cc1ccc(/C=C/C(=O)c2cccnc2)cc1 | 0 | ? | 0 | 0 | 0
Cc1ccc2nc(NC(=O)CCCc3nc4ccccc4s3)sc2c1 | 0 | ? | 0 | 17µM | 0
CC(=O)Oc1ccc(/C=C2/C(=O)N(c3ccccc3)N=C2C)cc1 | 0 | 0 | 0 | 24µM | -
COc1ccc(-c2cc3ccc(O)cc3oc2=O)cc1OC | ? | ? | 0 | ? | -
O=C(c1ccc2oc(CCCc3ccccc3)nc2c1)N1CCCC1 | 3.2µM | 9.2µM | 1.8µM | 8.5µM | -

Source: PubChem BioAssay (National Center for Advancing Translational Sciences (NCATS))
